# Laboratory results published in PubChem BioAssay AID1851 (National Center for Advancing Translational Sciences (NCATS), 2009).
# Screen size: about 16,000 compounds; about 5,800 (36%) were called active. Roughly 23% stayed inconclusive and do not appear here. The list shows a part of the results. A number with no mark means an inactive call. Calls come from the whole dose curve; as a rule, active = well fitted curve in the direction sought with a large enough effect; inconclusive = small, poorly fitted or top-dose-only effect, or effect the other way; inactive = no such curve, though single readings can be large or run the other way.
# Biological target: Cytochrome P450 2C19 (Homo sapiens) (UniProt P33261)
# Sequence (P33261 whole entry, looked up): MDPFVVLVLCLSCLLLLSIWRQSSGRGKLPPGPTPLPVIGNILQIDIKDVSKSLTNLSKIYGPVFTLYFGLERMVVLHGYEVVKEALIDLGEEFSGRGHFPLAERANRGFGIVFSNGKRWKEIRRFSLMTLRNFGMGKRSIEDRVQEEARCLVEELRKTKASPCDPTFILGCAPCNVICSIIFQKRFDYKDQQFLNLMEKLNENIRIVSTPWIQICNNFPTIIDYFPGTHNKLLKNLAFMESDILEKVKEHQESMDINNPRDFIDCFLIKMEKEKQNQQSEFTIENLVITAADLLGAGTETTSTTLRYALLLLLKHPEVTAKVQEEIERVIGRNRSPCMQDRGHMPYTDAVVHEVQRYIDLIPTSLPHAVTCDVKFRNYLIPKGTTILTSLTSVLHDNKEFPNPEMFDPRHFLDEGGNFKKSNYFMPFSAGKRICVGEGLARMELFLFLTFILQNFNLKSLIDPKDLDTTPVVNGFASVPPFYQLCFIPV
# Assay: Cytochrome panel assay with activity outcomes
# Conditions: recombinant CYP, pro-luciferin dealkylation, luminescence, p450-cyp2c19; series mostly up to 57.1 µM
# Protocol: The P450 gene superfamily is involved in the metabolism and clearance of xenobiotics. This assay used various human CYP P450 isozymes to measure the dealkylation of various pro-luciferin substrates to luciferin. The luciferin is then measured by luminescence after the addition of a luciferase detection reagent. Pro-luciferin substrate concentration in the assay was equal to its KM for its CYP P450 isozyme. Inhibitors and some substrates limit the production of luciferin, and decrease measured luminescence.
# NCGC Assay Protocol Summary:
# 1, Reagent, 2 uL, Isozyme and Pro-Luciferin
# 2, Library compounds, 23 nl, 40 uM to 0.24 nM dilution series
# 3, Controls, 23 nl, Isozyme specific inhibitor
# 4, Reagent, 2 uL, NADPH regeneration solution
# 5, Incubation time, 60 min, Isozyme specific temperature
# 6, Reagent, 4ul, Detection reagent
# 7, Incubation time, 20 min, Isozyme specific temperature
# 8, Detection, 1 sec, ViewLux luminescent read
# The luciferase-based P450-GloTM Screening Systems were obtained from Promega (Madison, WI) for CYP 1A2 (V9770), CYP 2C9 (V9790), CYP2 C19 (V9880), CYP 2D6 (V9890), and CYP 3A4 Luciferin-PPXE (V9910) and were adapted for 1,536-well microplates and an automated protocol. The control compounds furafylline for 1A2 (F124), sulfaphenazole for CYP 2C9 (S0758), ketoconazole for CYP 2C19 (K1003), quinidine for 2D6 (Q3625), and ketoconazole for 3A4 (K1003) were purchased from Sigma Aldrich (St. Louis, MO). Recombinant P450 enzymes were obtained from baculovirus constructs expressed in insect cells (BD/Gentest).
# Medium-binding white solid Kalypsys plates used. Mixtures kept on ice. 1A2: 10 nM 1A2, 100 uM Luc-ME, 100 mM KPO4; 2C9: 10 nM 2C9, 100 uM Luc-H, 25 mM KPO4; 2C19: 5 nM 2C19, 10 uM Luc-H EGE, 50 mM KPO4; 2D6: 5 nM 2D6, 30 uM Luc-ME EGE, 100 mM KPO4; 3A4: 10 nM, 25 uM Luc-PPXE. All amounts are reflected in their final concentration, working concentration is 2x.
# NADPH regeneration solution: 1.3 mM NADP+, 3.3 mM glucose-6-phosphate, 3.3 mM MgCl2, 0.4 U/mL glucose-6-phosphate dehydrogenase for all isozymes, 200 mM KPO4 for 3A4. Mixture prepared at RT but kept on ice during automated run.
# RT incubation in auxilliary plate hotel for 1A2, 2D6, and 3A4; 37C for 2C9 and 2C19.
# Keywords: P450, CYP1A2, CYP2C19, CYP2C9, CYP2D6, CYP3A4, Luciferase, MLSMR, MLSCN, NIH Roadmap, qHTS, NCGC
# % is set by controls: 0 for no effect and ±100 for the full control effect.
SMILES,AC50,"activity, negative = inhibition"
COc1ccc(Oc2ncc3nc(-c4cccc(C#N)c4)c(=O)n(Cc4cccc(OC)c4)c3n2)cc1,inactive,–
CCNc1ncc2nc(CCc3ccccc3)c(=O)n(CCOC)c2n1,10 µM (active),–
Cc1cc(NC(=O)Nc2ccc(N(C)C)cc2)c2cc(F)cc(F)c2n1,15.8 µM (active),–
Cc1cc(NC(=O)CN2C(=O)NC(C)(c3ccc(OC(F)F)cc3)C2=O)no1 (centres undefined),inactive,–
O=C1C2Sc3[nH]c(=O)sc3C(c3ccccc3)C2C(=O)N1c1ccccc1 (centres undefined),2.24 µM (active),–
COc1cccc(N2CCN(C(=S)Nc3cccc(C)c3)CC2)c1,7.94 µM (active),–
COc1ccccc1C(=O)O/N=C1/CCCc2c1ccc(OC)c2[N+](=O)[O-],0.631 µM (active),–
COc1ccc(NC(=O)N2CCCC3(CCN(C(=O)c4ccco4)CC3)C2)cc1,inactive,–
Cc1cnc(CNc2ncncc2-c2ccoc2)cn1,inactive,–
CC(C)/C(=N/[N+](C)(C)C)c1ccccc1,–,18.6% [at 11.4 µM]
COCCn1c(=O)c(-c2ccccc2)nc2cnc(OC)nc21,inactive,–
O=C1CCC(c2ccccc2)(c2ccccc2)CC1,–,13.2% [at 11.4 µM]
COC(=O)[C@@H]1CC[C@H](C)[C@@H](c2ccc(C)cc2)N1C(=O)c1ccc(/C=N\O[C@@H](C)c2cn([C@H]3COC[C@H]3O)nn2)cc1,–,-29.4% [at 11.4 µM]
O=c1[nH]ncn2cccc12,inactive,–
O=c1nc(N2CCOCC2)ccn1-c1nc(-c2ccccc2)oc1-c1ccccc1,inactive,–
CCCCC/C=C\C[C@H](O)/C=C\c1cccc(C[C@H](O)CCCCO)n1,inactive,–
CSC1=N/C(=C\c2ccc(C)cc2)C(=O)S1,7.94 µM (active),–
O=C(NC1CCCC1)C1CC(c2ccc(F)cc2)=NO1 (centres undefined),10 µM (active),–
CCCc1c(OCCCOc2ccc(OCC(=O)O)cc2)ccc(C(C)=O)c1O,inactive,–
C=CC[C@@H]1C=C[C@@H](O/N=C(/C)CCC(=O)OC[C@@H]2O[C@H](C#Cc3ccccc3)C=C[C@@H]2Oc2ccc(C)cc2)[C@@H](CO)O1,–,-42.3% [at 11.4 µM]
C[C@@H]1CCCC(CC(=O)O)(CC(=O)O)C1,–,9.85% [at 11.4 µM]
O=C(OCc1cccc(F)c1)c1ccc2c(c1)-c1ccccc1C2=O,11.2 µM (active),–
COc1ccc(-n2cnc3sc(-c4ccccc4)cc3c2=O)cc1,14.1 µM (active),–
COc1ccc(C(O)P(=O)(OC(C)C)OC(C)C)cc1OC (centres undefined),3.55 µM (active),–
N#Cc1cccc(NC(=O)N2CC3(CCN(C(=O)c4cc(C(F)(F)F)cc(C(F)(F)F)c4)CC3)C2)c1,0.631 µM (active),–

SMILES,AC50,"activity, negative = inhibition"
CCOC(=O)C(NC(C)=O)C(OC(C)=O)c1cccc(N(CCO)CCO)c1 (centres undefined),inactive,–
CCn1c(-c2nonc2NC(=O)c2ccccc2)nc2ccccc21,1.58 µM (active),–
Cn1cccc1/C=N/NC(=O)c1sc2ccccc2c1Cl,7.94 µM (active),–
Cc1cc(C)c(C(N)=O)c(NC(=O)Nc2ccccc2)n1,inactive,–
O=C1CC2(CCCC2)CC(=O)N1CCCCNC[C@H]1COc2ccccc2O1,inactive,–
Cc1ccc(S(=O)(=O)N(CC(=O)N2CCN(c3ccc(F)cc3)CC2)C2CCCCC2)cc1,2.82 µM (active),–
CC(C)c1ccccc1-n1c(SCC(=O)N2CCN(c3ccccc3)CC2)nnc1-c1cccnc1,11.2 µM (active),–
Cc1ccccc1-c1nccc(NCc2cccnc2)n1,5.01 µM (active),–
CCOC(=O)c1ccc(NC(=O)Nc2ccc3c4c(cccc24)C(=O)N3CC)cc1,11.2 µM (active),–
CCOC(=O)C1(S(=O)(=O)c2ccc(Cl)cc2)CCN(Cc2ccc(Cl)cc2)CC1,2.24 µM (active),–
CN(C)c1ncc2nc(-c3cccs3)c(=O)n(Cc3cccs3)c2n1,inactive,–
Cc1nc(C(=O)Nc2cccc(Cl)c2Cl)nn1-c1cc(OC(C)C)c(Cl)cc1Cl,7.08 µM (active),–
Cn1c(SCC(=O)N2CCN(S(=O)(=O)c3ccccc3)CC2)nc2ccccc21,15.8 µM (active),–
Cn1cc(-c2nc3cncnc3n(Cc3ccc(F)cc3)c2=O)c2ccccc21,inactive,–
O=C(CCN1CCCCC1)c1csc2ccccc12,–,-22.7% [at 11.4 µM]
Cc1ccc(C)c(-c2cc(C(=O)Nc3sc(C)c(C)c3C(N)=O)c3ccccc3n2)c1,2.24 µM (active),–
Cc1cccc(Nc2cc(Cl)nc(SCC(=O)O)n2)c1C,inactive,–
Nc1ccccc1N=Nc1c(S(=O)(=O)O)cc2cc(S(=O)(=O)O)cc(O)c2c1O,–,-13.7% [at 11.4 µM]
NCCNC(=O)c1ncsc1-c1cccc(F)c1,inactive,–
CCOC(=O)CCCc1c[nH]c2ccccc12,5.01 µM (active),–
CCc1ccc(N2CC(C(=O)NC3=NCCS3)CC2=O)cc1 (centres undefined),15.8 µM (active),–
CCCn1c(=O)c2c(ncn2C)n(CCC)c1=O,inactive,–
FC(F)(F)c1ccccc1-c1cc(NCc2cccs2)ncn1,0.794 µM (active),–
C/C(=N\NC(=O)c1ccc(Br)cc1)c1ccccc1,2.82 µM (active),–
c1ccc(-c2nc3ccccn3c2NCc2ccc3c(c2)OCO3)cc1,0.316 µM (active),–

SMILES,AC50,"activity, negative = inhibition"
c1csc(CNc2ncnc3ccc(-c4ccoc4)cc23)c1,6.31 µM (active),–
O=C(c1ccco1)N1CCC2(CC1)CCN(C(c1ccccc1)c1ccccc1)CC2,inactive,–
Cc1ccc(N2C(=O)C(Cl)=C(NCc3ccccc3)C2=O)c(C)c1,3.16 µM (active),–
CCOC(=O)Nc1ccc(C(=O)Oc2ccccc2)c(O)c1,3.55 µM (active),–
N[C@@H](Cc1[nH]nc2ccccc12)C(=O)O,–,2.15% [at 11.4 µM]
O=C(c1cnc(N2CCN(c3ncccn3)CC2)c2ccccc12)N1CCN(c2ccccn2)CC1,5.01 µM (active),–
C[C@H]1[C@@H](O)[C@@H](C)\C=C/C=C\C=C/C=C\C=C/C=C\C=C/[C@@H](O[C@H]2O[C@@H](C)[C@@H](O)[C@@H](N)[C@@H]2O)C[C@@H]2O[C@](O)(C[C@@H](O)C[C@@H](O)[C@@H](O)CC[C@@H](O)C[C@@H](O)CC(=O)O[C@H]1C)C[C@@H](O)[C@H]2C(=O)O (stereo in doubt),–,96.2% [at 25.6 µM]
Fc1ccc(Cn2c(SCc3ccc(F)c(C(F)(F)F)c3)nnc2C(F)(F)F)cc1,2.82 µM (active),–
CCN(CCO)C[C@H]1CCC[C@H]2CCCC[C@@H]21,–,12.1% [at 11.4 µM]
COC(=O)c1ccc(C23CC2(C(NP(=O)(c2ccccc2)c2ccccc2)c2ccccc2)C3)cc1 (centres undefined),10 µM (active),–
O=C(Nc1cccc(Cl)c1)Nn1cnnc1,–,11.3% [at 11.4 µM]
Cc1cc2c(c(=O)o1)[C@@H](O)[C@H]1O[C@@H]1C2=O,–,-1.32% [at 11.4 µM]
O=C(c1ccc2nc3ccc(Cl)cc3c(=O)n2c1)N1CCOCC1,inactive,–
Cc1sc(NC(=O)c2ccco2)c(C(c2cccnc2)N2CCCC2)c1C (centres undefined),11.2 µM (active),–
Nc1c2c(nc3ccccc13)CCCC2,inactive,–
Cc1nc2cnc(Nc3ccccc3)nc2n(C)c1=O,inactive,–
O=C(c1cc(C(F)(F)F)cc(C(F)(F)F)c1)N1CCC[C@@]2(CCN(Cc3ccccc3)C2)C1,inactive,–
O=C(O)[C@H]1CCCN(CCC=C(c2ccccc2)c2ccccc2)C1,inactive,–
CCc1cc2c(=O)c(-c3nc4ccccc4[nH]3)coc2cc1OC(=O)N1CCOCC1,15.8 µM (active),–
Fc1ccc(Nc2ccnc(-c3ccccc3C(F)(F)F)n2)cc1,10 µM (active),–
CCNC(=S)NNC(=O)c1cc(C2CC2)nc2ccccc12,28.2 µM (active),–
COc1ccc(OC[C@@H](CO)OC)cc1,–,28.9% [at 11.4 µM]
CC(c1ccccc1C(O)c1ccccc1)N(C)C (centres undefined),inactive,–
COc1ccc(CNc2ncnc3ccc(-c4ccccc4OC)cc23)c(OC)c1,7.94 µM (active),–
CCOc1ccc(NC(=O)N(C2CCCCC2)C(C)c2ccncc2)cc1 (centres undefined),7.08 µM (active),–

SMILES,AC50,"activity, negative = inhibition"
N#CCCn1c(=O)c(-c2ccc(Cl)cc2)nc2cnc(N3CCOCC3)nc21,inactive,–
O=C(O)C[C@H](Cc1ccccc1Cl)C(=O)O,–,14.2% [at 11.4 µM]
COC(=O)c1ccccc1-c1ccc(/C=C2\C(=O)N(c3ccccc3)N=C2c2ccccc2)o1,1.41 µM (active),–
C=CCC(NCc1ccco1)c1ccc(OC)cc1 (centres undefined),5.01 µM (active),–
Cc1ccc(C)c(NC(=O)C2CC3c4ccccc4C2c2ccccc23)c1 (centres undefined),20 µM (active),–
Nc1ncnc2c1nc(Br)n2[C@H]1O[C@H]2COP(=O)(O)O[C@H]2[C@@H]1O,inactive,–
c1ccc(-c2nnn(CCN3CCCCC3)n2)cc1,1.26 µM (active),–
CN1CCc2ccccc2[C@@H]1Cc1ccccc1NC(=O)c1sc2ccccc2c1Cl,2.51 µM (active),–
COc1ccc(CSC2=C(C#N)C(=O)NC3(CCCCC3)S2)cc1,–,-6.47% [at 11.4 µM]
COc1cccc(NC(=S)N(CCc2nc3cc(C)c(C)cc3[nH]2)Cc2cccnc2)c1,3.98 µM (active),–
CC1CCN(C(=O)CSc2nc3cccnc3n2C)CC1,8.91 µM (active),–
CCCC[C@@H]1C[C@H]1C(NC(=O)c1cccs1)c1ccc(Cl)cc1 (some centres undefined),0.0794 µM (active),–
O=C(Nc1ccccc1)N(Cc1ccccc1)CC(O)C(F)(F)F (centres undefined),5.01 µM (active),–
Cc1cc(SCC(=O)c2cccs2)nc2c(C)cccc12,3.16 µM (active),–
CN1CCN(c2ncc3nc(-c4cccs4)c(=O)n(C[C@H]4CCCO4)c3n2)CC1,inactive,–
COc1ccc(-n2nnnc2/C=C\Nc2ccccc2C(=O)c2ccccc2)cc1,0.316 µM (active),–
COc1cccc(Cn2c(=O)c(-c3cn(C)c4ccccc34)nc3cnc(OC)nc32)c1,inactive,–
CCCOc1ccc(N2C(=O)CC(S/C(N)=N/N=C(\C)c3cccs3)C2=O)cc1 (centres undefined),6.31 µM (active),–
CC(C)NNC(=O)c1ccncc1,inactive,–
COc1cccc(-c2cncnc2NCCN2CCOCC2)c1,inactive,–
NC(=O)OCC(COC(N)=O)c1ccccc1,inactive,–
COc1cccc(Nc2ncc3nc(-c4ccc(F)cc4)c(=O)n(C)c3n2)c1,inactive,–
CCC(C)(C)n1nnnc1C(c1cc2cc3c(cc2[nH]c1=O)OCO3)N1CCCCC1 (centres undefined),31.6 µM (active),–
COCCCN=CC1=C(O)CC(C)(C)CC1=O,inactive,–
